# Inconclusive results are not listed. Activity calls are given as the source filed them. Calls follow the shape of the dose curve; as a rule, active = well fitted cell-killing curve with a large enough effect; inconclusive = small, poorly fitted or top-dose-only effect, or effect the other way; inactive = no such curve, though single readings can be large or run the other way.
# System: Tov-21-G
# Test: Confirmatory qHTS for gynecologic anti-cancer compounds from libraries of approved drugs and bioactive compounds; also: nearly all actives have a fitted effect of over 55% in size
# Settings: gynecologic cancer cell panel viability, ATPlite luminescence, 48 h; series mostly up to 57.7 µM
# In short: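 Viability is measured as ATP-dependent luciferase light using ATPlite, read 15 min after reagent addition at room temperature. Compounds, in DMSO, span 57.5 uM down to 0.977 nM over 11 threefold steps for 48 h.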
# % is scaled to controls: 0 for no effect and ±100 for the full control effect; potency is read from the fitted curve at half-maximal effect.
Compound,Potency,"activity change, negative = viability loss"
CC(=O)OC12COC1CC(O)C1(C)C(=O)C(O)C3=C(C)C(OC(=O)C(O)C(NC(=O)OC(C)(C)C)c4ccccc4)CC(O)(C(OC(=O)c4ccccc4)C21)C3(C)C (configuration not stated),inactive,–
Cc1nc(N)ncc1-c1nc(N2CCOCC2)c2sc(C(C)(C)O)cc2n1,1530 nM (active),–
CC(=O)O[C@H]1C(=O)[C@@]2(C)[C@H]([C@H](OC(=O)c3ccccc3)[C@]3(O)C[C@H](OC(=O)[C@H](O)[C@@H](NC(=O)c4ccccc4)c4ccccc4)C(C)=C1C3(C)C)[C@]1(OC(C)=O)CO[C@@H]1C[C@@H]2O,–,0.907% [at 11 µM] (inactive)
CCN1CCN(Cc2ccc(-c3cc4c(NC(C)c5ccccc5)ncnc4[nH]3)cc2)CC1 (configuration not stated),1720 nM (active),–
Cc1ccc2nc(N)[nH]c(=O)c2c1Sc1ccncc1,inactive,–
CCC(=O)N1CCN(c2ccc(-n3c(=O)ccc4cnc5ccc(-c6cnc7ccccc7c6)cc5c43)cc2C(F)(F)F)CC1,314 nM (active),–
CC[C@@]1(O)C(=O)OCc2c1cc1n(c2=O)Cc2c-1nc1ccccc1c2/C=N/OC(C)(C)C,611 nM (active),–
Cc1ccc(C(=O)Nc2ccc(CN3CCN(C)CC3)c(C(F)(F)F)c2)cc1C#Cc1cnc2cccnn12,1220 nM (active),–
CN1CCCC(n2nc(Cc3ccc(Cl)cc3)c3ccccc3c2=O)CC1 (configuration not stated),30600 nM (active),–
CNC(=O)c1ccccc1Sc1ccc2c(/C=C/c3ccccn3)n[nH]c2c1,10900 nM (active),–
Nc1nc(=S)c2[nH]cnc2[nH]1,inactive,–
CCn1c(-c2nonc2N)nc2c(C#CC(C)(C)O)ncc(OCC3CCCNC3)c21 (configuration not stated),30.6 nM (active),–

# Source: PubChem BioAssay AID1345085 (National Center for Advancing Translational Sciences (NCATS), 2018)
